Cycloheximide cs = affects cycloheximide protein synthesis inhibition readout, counter-screen; hit rate 12% among 300,000; max response, %; cell reporter, cycloheximide protein synthesis inhibition counterscreen; in the data active means max response mostly above about 13%, no sharp cut-off; inactive means mostly below about 14%; further: read at 38.3 µM for the half of the compounds with a filed dose; 0% is about no effect
Pf growth 48h = inhibits P. falciparum growth in the first generation, 48 h. AID 504832. hit rate 5.9% among 310,000. Potency, µM (doses to about 28.7 µM), for the others: at the top dose activity change, negative = inhibition, actives largely listed as inhibitors. P. falciparum luciferase growth in erythrocytes, 48 h; further: potency means the concentration at half of the fitted maximal effect; on the % scale 0 is the no-effect control and ±100 the full control effect
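Luminescence readout; reporter = integrated firefly luciferase in P. falciparum. RBC culture at 2% hematocrit, 0.1% parasitemia final, 37 C/5% CO2; decreased signal taken as growth inhibition.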
Pf growth 96h = inhibits malaria parasite growth, 96 h; P. falciparum luciferase reporter growth, 96 h; Potency, µM (highest dose often 28.7 µM), for the others: at the highest dose activity change, negative = inhibition, usual class: inhibitors; hit rate 6.9% among 320,000; AID 504834; further: potency means the concentration at half of the fitted maximal effect; on the % scale 0 is the no-effect control and ±100 the full control effect
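Plates of compound plus infected erythrocytes (2% hematocrit, 0.05% parasitemia final) incubate 96 hours, 37 C, 5% CO2. Detection reagent added; reduced luminescence from the parasites' luciferase reporter flags inhibition.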
NS1 function inh = blocks influenza NS1 protein function. hit rate 0.4% among 270,000. Potency, µM (doses to about 46.1 µM), without a hit: at the top dose activity, positive = more growth. AID 2326; calls by dose curve; further: potency means the concentration at half of the fitted maximal effect; actives are rising curves; nearly all actives have a fitted effect of over 50% in size
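S. cerevisiae expressing influenza A NS1, grown in glucose, washed, then diluted 1:100 into pH 6.0 -URA galactose medium with 23 nl compound. Growth recovery read as OD600; NS1-free strain serves as control.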
Shiga inhibitor = inhibitors of Shiga toxin in Vero cells; Vero cells, Shiga toxin protein synthesis inhibition reporter; inhibition, % at 38.7 µM; hit rate 9.2% among 290,000; AID 2315; in the data active means inhibition mostly above about 28%, no sharp cut-off; inactive means mostly below about 43%; further: 0% is about no effect
The depositor's hits bear a star; i = inactive; u = inconclusive; x = no result given; [ ] = dose if it differs, or a comment. This is a sample that favours compounds with a hit; in the whole collection about 21% have one here. Unless noted, the call rests on the fitted dose curve; in most records, active means well fitted inhibition curve with a large enough effect; inconclusive means small, poorly fitted or top-dose-only effect, or another doubt; inactive means no such curve, though single readings can be large or run the other way.

SMILES	Cycloheximide cs	Pf growth 48h	Pf growth 96h	NS1 function inh	Shiga inhibitor
Cc1ccc(-c2nc(=S)c3c(n2Cc2ccco2)CCCC3)cc1	7.8	u	75.7%	1.5%	8.3
COc1ccc(OC)c(C2C3CN(C(C)C)CC=C3C(C#N)=C(N)C2(C#N)C#N)c1 (configuration not stated)	-1.1	u	u	-1.9%	-13.3
O=C(Nc1cccc2cccnc12)c1cccs1	37.4*	x	x	x	79.2
Cc1ccc(Nc2c(-c3ccc(N4CCOCC4)cc3)nc3cnccn23)cc1	7.8*	u	u	4.2%	44.4
O=C(Nc1ccc(C(=O)N2CCCCC2)cc1)Nc1cccc(Cl)c1	32.7*	u	-5.9%	-5.4%	72.4*
Cc1ccc(S(=O)(=O)N2CCN(C(=O)CSc3nnc(-c4ccco4)o3)CC2)cc1	-1.5	x	10.4µM*	-16.3%	-8.7
O=C1C2CCCN2c2ccc(S(=O)(=O)N3CCOCC3)cc2N1Cc1cccc(C(F)(F)F)c1 (configuration not stated)	-2.6	1.04µM*	0.522µM*	u	-8.8
COc1ccc(-c2cc(C)no2)cc1S(=O)(=O)NCc1ccc(OC(C)C)cc1	5.6	22.5%	10.4µM*	-12.3%	-2.8
O=C(O)c1oc2ccccc2c1CSCc1ccccc1	16.1	27.0%	9.3%	x	-23.1
COc1ccccc1N(C(=O)c1snc(C(N)=O)c1N)C(C(=O)NC1CCCC1)c1ccco1 (configuration not stated)	-7.6	-17.1%	14.3%	0.6%	-12.8
COc1cccc(NC(=O)CN(C)C(=O)CN2C(=O)c3ccc([N+](=O)[O-])cc3C2=O)c1	x	10.1%	7.7%	x	x
Nc1nnc(-c2cccc([N+](=O)[O-])c2)o1	2.1	11.6%	-3.6%	0.4%	23.3
CCCC(=O)OCC(=O)c1[nH]c(C)c(C(C)=O)c1C	35.3*	u	-4.7%	x	49.3
COc1ccccc1-c1cc(C(=O)N2CCN(c3ccc(F)cc3)CC2)no1	0.9	34.7%	8.28µM*	-5.2%	35.9
COc1ccc(Nc2oc(COc3cccc(C)c3)nc2C#N)cc1	60.4*	u	-0.8%[5.75 µM]	3.7%	76.3*
N#Cc1ccc(COC(=O)c2ccccn2)cc1	5.9	15.0%	6.9%	x	21.4
COc1ccc(CC(=O)NNC(=O)CSc2nc(C)c(C)c(=O)[nH]2)cc1	-3.8	9.8%	u	x	-17.4
NC(=O)Nc1ccc(C(=O)OCC(=O)Nc2cccc(S(=O)(=O)NC3=NCCCCC3)c2)cc1	4.1	u	u	-1.4%	-5.1
CCOC(=O)C1(CCOc2ccccc2)CCN(Cc2cccc(OC)c2O)CC1	-1.3	0.586µM*	-21.8%	22.7%	-0.1
O=C(CCCc1ccccc1)NCCN1CCOCC1	-3.0	21.3%	22.7%	6.2%	-1.2
COc1ccc(N2C(N)=C(C#N)C(c3ccsc3)C3=C2CCCC3=O)c(OC)c1 (configuration not stated)	5.9	u	3.7µM*	24.9%	6.7
CCCc1ccc(C(=O)CCC(=O)NNC(=O)c2ccncc2)cc1	8.8	23.9%	u	-3.7%	-3.6
CC12CCC(C(=O)N3CCN(C(c4ccccc4)c4ccccc4)CC3)(OC1=O)C2(C)C (configuration not stated)	-2.5	x	1.65µM*	12.4%	-2.1
Cc1ccc(CNS(=O)(=O)c2ccc(C(F)(F)F)cc2)n1C	1.0	u	-4.9%	6.4%	7.0
Cc1cc(NC(=O)c2ccc([N+](=O)[O-])cc2)n(C)n1	7.1	12.6%	4.6%	2.7%	18.9
SMILES	Cycloheximide cs	Pf growth 48h	Pf growth 96h	NS1 function inh	Shiga inhibitor
Cc1cccc(N2CCN(C(=O)C3CCN(S(=O)(=O)N4CCOCC4)CC3)CC2C)c1 (configuration not stated)	-5.0	-14.9%	-21.3%	x	4.5
COc1cc(/C=C(/C)[N+](=O)[O-])ccc1OCc1ccccc1Cl	-6.5	28.6%	u	-34.7%	28.1
CC(=O)c1c(C)[nH]c(C(=O)Nc2ccc(F)c(F)c2F)c1C	6.1	13.1µM*	u	-7.2%	71.3*
COC1CCN(C(=O)C2CCC(=O)N(C3CCCCCC3)C2)CC1 (configuration not stated)	36.5*	2.1%	2.7%	9.1%	51.9*
O=C1N(Cc2ccccc2)c2ccc(Cl)cc2C12OCCO2	4.6	u	u	-14.2%	-4.0
C#CCOCCOCCOCCNc1nc(N2CCN(C(=O)[C@H](Cc3ccc(O)cc3)n3cc([C@@H](N)CC(C)C)nn3)CC2)nc(N2CCN(C(=O)[C@H](Cc3ccc(O)cc3)n3cc([C@@H](N)CC(C)C)nn3)CC2)n1	0.5	9.28µM*	u	9.4%	-9.2
CCN(CC)S(=O)(=O)c1cccc(C(=O)OCC(=O)Nc2ccc3c(c2)c2ccccc2n3CC)c1	-4.1	-0.5%	-10.2%	15.3%	15.4
CCc1ccc(N2CC(C(=O)N/N=C/c3cc([N+](=O)[O-])ccc3O)CC2=O)cc1 (configuration not stated)	8.2	u	117.6%	-9.3%	-7.8
CCNCC(=O)N1c2ccccc2CCc2ccc(NC(=O)OC(C)C)cc21	-0.9	11.7µM*	-33.2%	19.3%	x
COc1ccc(OC)c(NC2=NC3(CCCC3)N=C(N)N2)c1	2.3	-21.5%	x	-3.7%	12.6
c1ccc(-c2cn3nc(-c4ccccc4)c(-c4ccccc4)nc3n2)cc1	2.5	-0.4%	-1.4%	-0.2%	25.6

High-throughput results deposited in PubChem BioAssay by National Center for Advancing Translational Sciences (NCATS).
